The source of these data is ChEMBL document CHEMBL1157539, “Thousands of chemical starting points for antimalarial lead identification” (Nature, 2010).

Format in all cases: functional
For assay [1], the system named is Plasmodium falciparum. In words: GSK_TCMDC: Inhibition of Plasmodium falciparum 3D7 in whole red blood cells, using parasite LDH activity as an index of growth. Test compounds present at 2uM.
Assay [2] concerns Plasmodium falciparum. In words: GSK_TCMDC: Inhibition of Plasmodium falciparum Dd2 in whole red blood cells, using parasite LDH activity as an index of growth. Test compounds present at 2uM.
The test system of a further assay is HepG2. In words: GSK_TCMDC: Percent inhibition of human HepG2 cell line. Test compounds present at 10uM.

By Inhibition is commonly meant how much of the control response was suppressed. Higher therefore signals a response far below the control. Consider `COc1ccccc1/C=C/C(=O)N(C)C1CCN(CCCCCNC(=O)/C=C/c2ccc(Cl)c(Cl)c2)C1` (stereo unspecified), for which the Inhibition with Plasmodium falciparum [1] is on record as 94%; with Plasmodium falciparum [2], 14%; with HepG2, 10%.

`Cn1cncc1C(=O)Nc1cccc(-c2ccc(-c3nc4ccccc4[nH]3)cc2)c1`: the Inhibition in the assay on Plasmodium falciparum [1] was 99%; in the assay on Plasmodium falciparum [2] it was 11%; with HepG2, 0%.

As for `COc1ccc2nc(C)cc(Nc3ccc(Oc4ccc(Cl)c5ccccc45)c(Cl)c3)c2c1`, the Inhibition is 100% in the assay with Plasmodium falciparum [1], 100% in the assay with Plasmodium falciparum [2] and 83% in the assay with HepG2.

With `Br.COc1ccc2c(c1)CCCC2C(C)NCC(O)c1cccc(C(F)(F)F)c1` (stereo unspecified), the results for the Inhibition in the assay with Plasmodium falciparum [1], in the assay with Plasmodium falciparum [2] and in the assay with HepG2 were 99%, 99% and 3%, respectively.

For the compound `CNC(=O)c1cnc(Nc2ccc(OCC(O)CN(C)C)cc2)nc1Nc1cccc(Br)c1.O=C(O)C(F)(F)F` (stereo unspecified), the results for the Inhibition in the assay with Plasmodium falciparum [1], in the assay with Plasmodium falciparum [2] and with HepG2 were 100%, 100% and 68%, respectively.

As to `CCn1cc(CN2CCCC(C(=O)Nc3ccc(-c4nc5ccccc5[nH]4)cc3)C2)cn1` (stereo unspecified), the figures for the Inhibition in the assay on Plasmodium falciparum [1], in the assay on Plasmodium falciparum [2] and with HepG2 were 100%, 26% and 8%, respectively.

With `CN1CCN(Cc2ccc(-c3cc4nccc(Nc5ccc(Oc6ccccc6)cc5)c4cc3Cl)o2)CC1`, the Inhibition in the assay with Plasmodium falciparum [1] is 100%; in the assay with Plasmodium falciparum [2], 99%; with HepG2, 3%.

Consider `Cc1ccccc1N1CCN(c2ccc(C(=O)NC(C)C)cn2)CC1.O=C(O)C(F)(F)F`, for which the Inhibition is given as 89% in the assay with Plasmodium falciparum [1], 91% in the assay on Plasmodium falciparum [2] and 13% in the assay with HepG2.

With `CC(C)[C@H](NC(=O)c1ccc(O)c(-c2cccc(C(F)(F)F)c2)c1)C(=O)NC1CCCc2ccccc21` (stereo partly specified), the Inhibition was determined as 82% with Plasmodium falciparum [1], 25% with Plasmodium falciparum [2] and 2% in the assay on HepG2.

On to `N#Cc1cccc(CN(Cc2ccc(Cl)c(Cl)c2)S(=O)(=O)c2cccc([N+](=O)[O-])c2)c1`, for which the Inhibition in the assay with Plasmodium falciparum [1] amounted to 100%; in the assay on Plasmodium falciparum [2], 73%; in the assay on HepG2, 3%.

For the compound `CCS(=O)(=O)c1ccc(-c2cnc3[nH]cc(-c4ccc(N)cc4)c3c2)cc1`, the Inhibition came to 92% in the assay with Plasmodium falciparum [1], 99% with Plasmodium falciparum [2] and 24% with HepG2.

Consider `CC(C)CNCc1ccc(-c2ccc(CNC3CCN(Cc4ccccc4)CC3)cc2)cc1.O=C(O)C(F)(F)F`, for which the Inhibition was 100% in the assay on Plasmodium falciparum [1], 96% in the assay with Plasmodium falciparum [2] and 16% in the assay on HepG2.

On to `NS(=O)(=O)c1cccc(Nc2nc(N[C@@H]3CCNC3)nc3cc[nH]c(=O)c23)c1.O=C(O)C(F)(F)F`, for which the Inhibition came to 99% with Plasmodium falciparum [1], 98% in the assay with Plasmodium falciparum [2] and 7% in the assay with HepG2.

On to `COc1ccc(C(C(=O)NC2CCN(C[C@H](O)c3ccnc4ccc(OC)cc34)CC2)N2CCN(c3ccc(F)cc3)CC2)cc1` (stereo partly specified), for which the Inhibition with Plasmodium falciparum [1] is listed as 97%; with Plasmodium falciparum [2], 86%; in the assay on HepG2 it was 16%.

As to `CCCCCc1cc(OC(C)=O)c2c(c1)OC(C)(C)C=C2C1=CCN(Cc2ccccc2)CC1.O=C(O)/C=C/C(=O)O`, the Inhibition came to 97% with Plasmodium falciparum [1], 88% in the assay on Plasmodium falciparum [2] and 14% with HepG2.

As for `Cc1cc(Cl)c(Cl)cc1NC(=O)Nc1cccc(C(F)(F)F)c1`, the Inhibition in the assay with Plasmodium falciparum [1] is 93%; with Plasmodium falciparum [2] it was 99%; in the assay with HepG2, 1%.

Turning to `COc1ccc2nccc(N(C)CC3(O)CCC(NCc4ccc5c(n4)NC(=O)CS5)CC3)c2n1.Cl` (stereo unspecified), the Inhibition with Plasmodium falciparum [1] is on record as 98%; with Plasmodium falciparum [2], 23%; with HepG2 it was 1%.

In the case of `COc1cccc(NC(=O)NC2CCN(c3ccnc(Nc4cc(OC)c(OC)c(OC)c4)n3)C2)c1` (stereo unspecified), the Inhibition with Plasmodium falciparum [1] is listed as 95%; in the assay with Plasmodium falciparum [2] it was 57%; in the assay on HepG2, 8%.

Take `COc1cc2nc(NCc3ccc(S(N)(=O)=O)cc3)nc(Nc3ccc(Oc4ccccc4)cc3)c2cc1OC`: the Inhibition with Plasmodium falciparum [1] was found to be 100%; in the assay with Plasmodium falciparum [2], 100%; in the assay with HepG2, 14%.

As for `CCCN1CCN(CCCNC(=O)c2cc3c(Cl)nc4ccc(C)cc4c3s2)CC1`, the results for the Inhibition in the assay on Plasmodium falciparum [1], in the assay with Plasmodium falciparum [2] and with HepG2 were 97%, 27% and 18%, respectively.

Turning to `Cc1cc(N2CCCC2)nc(NC(=N)Nc2cccc(C(F)(F)F)c2)n1`, the Inhibition in the assay with Plasmodium falciparum [1] is 100%; with Plasmodium falciparum [2], 100%; in the assay on HepG2, 33%.

As to `O=C(NCc1ccc(C(=O)NCc2cccc3ccccc23)cc1)c1ccc(O)c(-c2ccc(Cl)c(Cl)c2)c1`, the Inhibition is reported as 100% in the assay with Plasmodium falciparum [1], 31% in the assay with Plasmodium falciparum [2] and 0% with HepG2.

For the compound `O=c1nc2[nH]c3ccccc3n2c(=O)[nH]1`, the figures for the Inhibition in the assay with Plasmodium falciparum [1], in the assay with Plasmodium falciparum [2] and with HepG2 were 95%, 0% and 21%, respectively.

In the case of `CC1CN(c2cnn(Cc3cccc(NC(=O)Nc4cccc(C(F)(F)F)c4)c3)c(=O)c2Cl)CC(C)N1.O=C(O)C(F)(F)F` (stereo unspecified), the Inhibition with Plasmodium falciparum [1] is given as 96%; in the assay with Plasmodium falciparum [2] it was 74%; in the assay on HepG2 it was 19%.

On to `CCOc1ccccc1CCNCC1CCN(CC2CCCCC2)CC1.O=C(O)C(F)(F)F`, for which the values for the Inhibition in the assay on Plasmodium falciparum [1], in the assay with Plasmodium falciparum [2] and with HepG2 were 84%, 59% and 35%, respectively.

Regarding `Cc1cccc(NC(=O)Nc2cccc(-c3ccc(-c4nc5cc(C(F)(F)F)ccc5[nH]4)cc3)c2)c1`, the Inhibition in the assay with Plasmodium falciparum [1] is on record as 100%; in the assay with Plasmodium falciparum [2], 94%; in the assay on HepG2, 44%.

Take `Cl.FC(F)(F)c1ccccc1OCc1cc(-c2ccncc2)c(COc2ccccc2C(F)(F)F)cc1C1=CCNCC1`: the figures for the Inhibition with Plasmodium falciparum [1], in the assay on Plasmodium falciparum [2] and with HepG2 were 98%, 81% and 31%, respectively.
